Bioassay records: PubChem BioAssay, National Center for Advancing Translational Sciences (NCATS)
gsp agonist: agonists of gsp mutant (McCune-Albright syndrome); gsp mutant cells, cAMP HTRF, 30 min; Potency, µM (titrated, usually from 76.9 µM), for the others: top-dose activation (cAMP increase), usual class: activators; 340,000 compounds, 0.13% hits; active means well fitted activation curve with a large enough effect; inconclusive means small, poorly fitted or top-dose-only effect, or another doubt; inactive means no such curve, though single readings can be large or run the other way; cell line not stated here;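 further: phosphodiesterase inhibitor Ro 20-1724 added with compounds to block cAMP breakdown; potency means the concentration at half of the fitted maximal effect; nearly all actives have a fitted effect of over 60% in size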
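Cells stably selected in G418 were plated at 2000/well, grown 16-24 hr, then given compounds in DMSO with the PDE inhibitor […] (300 uM solution added) for 30 min at 37C; cAMP was read by HTRF.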
gsp antag: antagonizes gsp, the McCune-Albright syndrome mutation | Potency, µM (series often up to 76.9 µM), inactives show at the top dose activity change, negative = inhibition, usual class: inhibitors | 340,000 compounds, 0.4% hits | gsp-mutant cells, cAMP HTRF, 30 min | AID 624288; calls by dose curve; cell line not stated here;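 further: intracellular cAMP measured with PDE inhibitor Ro 20-1724 present during compound exposure; potency means the concentration at half of the fitted maximal effect; on the % scale 0 is the no-effect control and ±100 the full control effect; nearly all actives have a fitted effect of over 65% in size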
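G418-selected cells were plated in DMEM/10% FBS for 16-24 h at 37C, then treated with compounds plus the PDE inhibitor […] (300 uM solution added) for 30 min at 37C. Intracellular cAMP was measured by HTRF after 30 min lysis at room temperature.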
RXFP1 antag: RXFP1 (human) relaxin receptor antagonism | Q9HBX9 | HEK293-RXFP1, relaxin-stimulated cAMP HTRF, 30 min; active compounds read low | activity change, negative = inhibition, % at 57.5 µM | 350,000 compounds, 0.59% hits | AID 1259400;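 active means activity change of -60% or lower, but not beyond a set lower limit; inconclusive means change between -60% and -40%, or beyond the set limit; inactive means change above -40%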; further: on the % scale 0 is the no-effect control and ±100 the full control effect
Target sequence (Q9HBX9 whole entry, looked up): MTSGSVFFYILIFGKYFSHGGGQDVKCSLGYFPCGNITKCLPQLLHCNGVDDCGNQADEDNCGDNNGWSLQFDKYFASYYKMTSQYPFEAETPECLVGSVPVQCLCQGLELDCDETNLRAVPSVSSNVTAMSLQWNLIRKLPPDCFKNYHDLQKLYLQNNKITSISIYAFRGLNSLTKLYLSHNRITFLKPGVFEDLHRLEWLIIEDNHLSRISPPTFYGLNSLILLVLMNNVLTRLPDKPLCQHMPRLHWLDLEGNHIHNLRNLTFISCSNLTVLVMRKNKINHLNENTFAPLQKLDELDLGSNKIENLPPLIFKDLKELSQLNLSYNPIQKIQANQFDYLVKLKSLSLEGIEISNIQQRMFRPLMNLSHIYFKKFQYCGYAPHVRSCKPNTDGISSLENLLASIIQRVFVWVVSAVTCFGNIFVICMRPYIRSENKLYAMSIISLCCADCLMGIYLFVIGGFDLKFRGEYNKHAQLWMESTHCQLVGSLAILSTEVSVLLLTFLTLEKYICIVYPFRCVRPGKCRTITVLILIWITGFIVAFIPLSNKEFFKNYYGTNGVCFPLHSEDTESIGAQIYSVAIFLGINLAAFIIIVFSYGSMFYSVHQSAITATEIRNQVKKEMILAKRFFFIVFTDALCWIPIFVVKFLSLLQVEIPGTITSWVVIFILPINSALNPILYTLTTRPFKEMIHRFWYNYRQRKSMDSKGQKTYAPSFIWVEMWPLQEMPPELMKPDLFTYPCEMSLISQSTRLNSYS
TRPV1 agonist: agonists of human vanilloid receptor 1 (TRPV1); 320,000 compounds, 0.19% hits; activation, % at 8.33 µM; AID 540275; TRPV1-expressing cells, Fluo-8 calcium influx, agonist mode; Q8NER1; in the data active means activation above about 80%; inconclusive means between about 30% and that limit; further: 0% is about no effect
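Fluo-8 calcium influx in TRPV1-expressing cells, kinetic read (ex 480/em 520 nm). Compound added and read 3 min for agonist activity, followed by capsaicin at EC20 final and 2 min further read for enhancement.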
RXFP1 ag: RXFP1 (human) receptor agonism; 370,000 compounds, 0.3% hits; AID 2676; Q9HBX9; HEK293T-RXFP1 cAMP TR-FRET, 30 min; response scale: percent of porcine relaxin response, buffer zero; Potency, µM (series often up to 57.5 µM), without a hit: at the highest dose activation, actives largely listed as activators; active means well fitted activation curve with a large enough effect; inconclusive means small, poorly fitted or top-dose-only effect; further: potency means the concentration at half of the fitted maximal effect; on the % scale 0 is the no-effect control and ±100 the full control effect; nearly all actives have a fitted effect of over 60% in size
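Agonist response is measured as cAMP accumulation in an RXFP1-transfected HEK293T line under PDE4 inhibition. Values are scaled between buffer-only and 29 nM porcine relaxin, and EC50s come from standard Hill equation fits.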
TRPV1 potentiator: potentiators of human vanilloid receptor 1 (TRPV1) | Q8NER1 | TRPV1-expressing cells, Fluo-8 calcium influx, capsaicin EC20 potentiation | potentiation, % at 8.33 µM | 320,000 compounds, 0.02% hits; in the data active means potentiation above about 80%; inconclusive means between about 30% and that limit; further: 0% is about no effect
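Fluo-8 calcium influx in TRPV1-expressing cells, kinetic read (ex 480/em 520 nm). Compound added and read 3 min for agonist activity, followed by capsaicin at EC20 final and 2 min further read for enhancement.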
* = called active by the depositor; ? = inconclusive; · = no result given; ! = not confirmed by another sample; [ ] = another dose, or the depositor's remark. Compounds with a hit are over-represented: about 1.1% of the library has one in this group of screens.

SMILES	gsp agonist	gsp antag	RXFP1 antag	TRPV1 agonist	RXFP1 ag	TRPV1 potentiator
C[C@@H](O[C@H]1OCCN(Cc2n[nH]c(=O)[nH]2)[C@H]1c1ccc(F)cc1)c1cc(C(F)(F)F)cc(C(F)(F)F)c1	·	·	-60*	·	·	·
COc1ccc2nc(NC(=O)c3nc(S(=O)(=O)Cc4ccc(C)cc4)ncc3Cl)sc2c1	·	·	-91*	·	3%	·
N#CC(C#N)=C1C=CC=CN1/C(=C\c1ccccc1)C(=O)c1cccs1	-39%	-3%	0	-6	0%	14
COC(=O)c1ccc(NC(=O)Nc2ccc(F)cc2)cc1	?	-11%	-15	?	-1%	-12
Cc1ccc(CN2C(=O)C(=O)c3cc(Br)cc(C)c32)cc1	·	·	-62*	·	1%	·
Cc1cc(NS(=O)(=O)c2ccc(NC(=S)NC(=O)/C=C/c3ccccc3)cc2)no1	7%	?	-7	0	2%	0
Cc1onc(-c2c(Cl)cccc2Cl)c1C(=O)Cl	·	·	-3	·	·	·
CCC1Sc2ccc(S(=O)(=O)N3CCN(c4ccccc4)CC3)cc2NC1=O (stereo not given)	?	-20%	-67*	5	0%	?
O=[N+]([O-])c1ccc2ncnc(Nc3ccc4c(c3)OCCO4)c2c1	15%[15.4 µM]	-20%	-11	11	3%	-18
CN(C)c1ccc(C(C#N)c2ccc(Cl)cc2)nn1 (stereo not given)	-41%	5%	1	3	2%	8
CCOC(=O)c1cc(NC(=O)CC(C)(C)CC(=O)O)ccc1N1CCCCC1	0%	32µM*	-12	2	2%	14
CC(=O)Oc1ccccc1C(=O)C=Cc1cccc([N+](=O)[O-])c1	1%	14%	-84*	·	·	·
CC(=O)COC(=O)c1cc(-c2ccc(C)cc2)nc2ccccc12	-6%	?	3	?	0%	-7
CCOC(=O)c1sc2cccc(F)c2c1S(=O)(=O)NCc1ccccc1Cl	·	·	-15	·	?	·
COc1ccc(-c2csc(Nc3ccccn3)n2)cc1OC	-1%[15.4 µM]	-27%	-84*	-2	-1%	9
Oc1c(C=Nc2ccccc2)sc2ccccc12	5%	-25%	-70*	-3	4%	3
CC(=O)Nc1ccc(NC(=O)C(C)OC(=O)CCCN=C2NS(=O)(=O)c3ccccc32)cc1 (stereo not given)	-50%	6%	0	-2	-1%	6
COc1ccccc1Oc1ccc2c(c1)C(=O)N(c1cccc3ncccc13)C2=O	-3%[15.4 µM]	?	-89*	0	2%	-2
COCCNC(=O)CCc1c(C)nc2c(c(C)nn2-c2ccc(C)cc2)c1C	-2%	-17%	8	85*	7%	7
COc1ccc(C(=O)N(C)C2CCCN(Cc3ccccc3F)C2)cc1OC (stereo not given)	-79%	-6%	-3	-3	1%	82*
Cc1nc2scc(C)n2c(=O)c1S(=O)(=O)N1CCN(c2ccccc2)CC1	?	17%	5	12	22%	-13
Cc1c(CN2CCN(CC(C)C)C(CCO)C2)[nH]c2ccc(Cl)cc12 (stereo not given)	-22%	18%	-3	-2	-3%	-3
O=C(NCCO)C(=O)c1c(-c2ccccc2)cc2ccccn12	?	8%	4	-4	-1%	-3
Cc1ccc(CNC(=O)CO/N=C/c2ccc(C(C)(C)C)cc2)cc1	19%	-11%	-30	?	5%	8
COc1cc(CN2CC(=O)N(c3ccccc3Cl)C2=S)cc(OC)c1OC	-16%	35µM*	-14	2	0%	15
SMILES	gsp agonist	gsp antag	RXFP1 antag	TRPV1 agonist	RXFP1 ag	TRPV1 potentiator
COc1ccccc1NC(=O)c1nc(S(=O)(=O)Cc2ccccc2)ncc1Cl	8%[15.4 µM]	-7%	?	2	2%	-11
Cc1ccc2cc(NC(=O)c3ccccc3C)ccc2n1	9%	4%	-3	-6	0%	14
CCOC(=O)[C@H]1[C@H]2COc3ccc(Br)cc3[C@@H]2N2C(=O)c3ccc(F)cc3NC(=O)[C@@]12C	23%	0%	·	?	0%	28
NS(=O)(=O)c1cc2c(cc1Cl)CN(C1CCCCC1)C2=O	·	·	-15	·	·	·
CC(C)c1nnc(NC(=O)c2nc(S(=O)(=O)Cc3ccccc3)ncc2Cl)s1	-3%[15.4 µM]	25µM*	-72*!	0	-1%	9
CCOc1cccc(/C=C2/NC(=O)N(CC(=O)Nc3cccc(C)c3)C2=O)c1O	?	1%	-77*	2	-1%	5
CC(=O)c1c(C)[nH]c(C(=O)OCC(=O)Nc2ccc(Cl)c(S(=O)(=O)N(C)C)c2)c1C	37%	40µM*	-21	0	-1%	14
COCCCNC(=O)c1sc2nc(C)c(C(=O)Nc3ccc(C)cc3C)c(-c3ccc(Br)cc3)c2c1N	·	·	0	·	-3%	·
CC1CCCC(C)N1C(=O)COC(=O)c1n[nH]c(=O)c2ccccc12 (stereo not given)	-17%	11%	0	-1	0%	9
CNC(=S)N/N=C/c1cc(Br)cc(Br)c1O	-1%	0%	5	-8	-2%	-15
CCOc1cc(C(=O)OC(C)C(=O)Nc2ncc(Cl)cc2Cl)ccc1OCC(=O)N1CCOCC1 (stereo not given)	-10%	50µM*	-1	-1	1%	22
O=C(c1ccc2c(=O)n(C3CCCC3)c(=S)[nH]c2c1)N1CCCCCC1	-9%[15.4 µM]	32µM*	-63*	6	-1%	7
Cc1cccc(OCC(=O)N(Cc2ccc(C(C)(C)C)cc2)Cc2ccco2)c1	·	·	-75*	·	-2%	·
O=C(CNC(=O)N1CC(=O)Nc2ccccc21)Nc1ccc(Cl)cc1	-55%	-10%	-61*	1	1%	13
Cc1ccccc1C(=O)N1CCC(C(=O)N2CCN(c3ncccn3)CC2)CC1	-17%	2%	5	-1	1%	1
COc1ccc(CCNC(=O)C2CC(=O)N(CCc3ccccc3)C2)cc1OC (stereo not given)	18%	4%	12	8	-1%	-5
O=C(O)CCC(=O)Nc1ccc(C(=O)OCC(=O)c2ccc(Cl)cc2Cl)cc1	-25%	3%	-67*	-3	0%	-10
CCOC(=O)C1=C(O)/C(=C/c2cccc(OC)c2O)N=C1C	-52%	-21%	-63*	2	-1%	11
O=C1NC(=Nc2ccc(O)cc2)S/C1=C/c1ccco1	-5%	0%	-61*	15	-1%	5
COc1ccc(-n2c(SCc3ccccc3F)nc3c([nH]c4ccccc43)c2=O)cc1	·	·	·	·	4%	·
CN(C(=O)COC(=O)/C=C/c1cccs1)C1CCCCC1	4%	11%	-88*	·	·	·
Cc1ccc(N(Cc2cccs2)C(=O)C(C)Oc2ccc(Cl)c(C)c2)cc1 (stereo not given)	·	·	-100*	·	-2%	·
Cn1c(=O)c(NCCO)c2c3c(cccc31)C(=O)c1ccccc1-2	23%	9%	4	·	7%	·
CCCC1NC(=O)c2cc3ccccc3cc2-n2c1nc1cc(F)ccc1c2=O (stereo not given)	18%	·	-14	·	·	·
